In PubChem BioAssay AID2187 (The Scripps Research Institute Molecular Screening Center, 2009):
Among all 1,300 compounds or so, about 1,200 (92%) were called active.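 The calls were made as follows: active = inhibition of the VIM-2 beta-lactamase enzyme above about 11% from the earlier first-round screen (limit read from the data); inactive = the rest.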 The set was probably picked from earlier hits. The list is a sample of the results.

System: VIM-2 metallo-beta-lactamase (Pseudomonas aeruginosa)
Assay: inhibition of VIM-2 nitrocefin hydrolysis – biochemical, epi-absorbance, hits shared with IMP-1 screen, confirmation (AID 2187);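 also: 0% = VIM-2 with DMSO and 100% = buffer wells without enzyme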
Details: purified VIM-2, nitrocefin hydrolysis, at 5.6 µM, stronger effect = higher value

Q: `Cc1cc(OCc2cc(C(=O)O)oc2C)c2c3c(c(=O)oc2c1)CCCC3` was tested. Which inhibition did it give?
A: The inhibition was 73.5% (active).

Q: For `Cc1cc(=O)oc2c(C)c(OCC(=O)N3CCN(Cc4ccc5c(c4)OCO5)CC3)ccc12`, which inhibition is on record?
A: Its inhibition is 58.3% (active).
